The text below walks through data of PubChem BioAssay (Tox21).

Values joined by “and” are separate entries in the source; they are usually repeats but may differ in a detail not shown here. Equal values may be shown once. Inconclusive results are not listed. Active and inactive are the calls of the source. The call rests on the fitted dose curve; in most records, active means well fitted cell-killing curve with a large enough effect in the repeat runs; inconclusive means weak or mixed curves; inactive means no such curve, though single readings can be large or run the other way.
On the % scale 0 is the no-effect control and ±100 the full control effect; potency means the concentration at half of the fitted maximal effect.

A short description of the assay: qHTS assay to identify small molecule agonists of the peroxisome proliferator-activated receptor delta (PPARd) signaling pathway - cell viability counter screen (AID 743211). Further: nearly all actives have a fitted effect of over 55% in size. The note with it: PPARd-bla HEK293H viability, CellTiter-Glo luminescence, 17 h; series mostly up to 62.6 µM; activity change, negative = cytotoxicity: at the top concentration. The text has this: U.S. Tox21 Program National Center for Advancing Translational Sciences [NCATS] NIH Chemical Genomics Center [NCGC] U.S. Environmental Protection Agency [EPA] National Institutes of Environmental Health Sciences [NIEHS] National Toxicology Program [NTP] U.S. Food and Drug Administration [FDA] Tox21 Assay Overview: The peroxisome proliferator-activated receptors (PPARs) are lipid-activated transcription factors of the nuclear receptor superfamily with three distinct subtypes namely PPAR alpha, PPAR delta (PPARd) and PPAR gamma. All these subtypes heterodimerizes with Retinoid X receptor (RXR) and have different physiological functions. […] To identify the compounds that activate PPAR-delta signaling, GeneBLAzer PPAR delta UAS-bla HEK293H cell line (Invitrogen, Carlsbad, CA, USA) containing a beta-lactamase reporter gene under the control of an Upstream Activator Sequence (UAS) was used to screen the Tox21 compound library. The cytotoxicity of the Tox21 compound library against the PPARd-bla cell line was tested in parallel by measuring the cell viability using CellTiter-Glo assay (Promega, Madison, WI) in the same wells.
Tox21 Assay Protocol Summary: PPARd-bla cells were dispensed at 3000 cells/6uL/well in 1536-well black wall/clear bottom plates using a Multidrop Combi (Thermo Fisher Scientific, Waltham, MA) dispenser. After the assay plates were incubated at 37 C and 5% CO2 for 5 h, 23 nL of compounds dissolved in DMSO, positive controls or DMSO only was transferred to the assay plate by a Pintool station (Kalypsys, San Diego, CA). The assay plates were incubated at 37C for 17 h. After 1 uL of LiveBLAzerTM B/G FRET substrate was added using a Bioraptr Flying Reagent Dispenser (FRD) workstation (Beckman Coulter, Indianapolis, IN, USA), the plates were incubated at room temperature for 2 h, and fluorescence intensity was measured by an Envision plate reader (PerkinElmer, Shelton, CT). For cell viability readout that measures cytotoxicity, 3 ul/well of CellTiter-Glo reagent was added into the assay plates using a Bioraptr FRD. After 30 min incubation at room temperature, the luminescence intensity in the plates was measured using a ViewLux plate reader (PerkinElmer).
Regarding `CC(=O)OC(c1ccccc1)C(Cl)(Cl)Cl` (stereo not given), the “activity change, negative = cytotoxicity” value was 7.11% (inactive). On to `Clc1ccc(Cl)c(Cl)c1`, for which the Potency entry was “inactive”. As for `C=CCN1C[C@H](C)N([C@H](c2ccc(C(=O)N(CC)CC)cc2)c2cccc(OC)c2)C[C@H]1C`, the “activity change, negative = cytotoxicity” value is 0.0069% (inactive). Take `O=C1CC[C@@]2(O)[C@H]3Cc4ccc(O)c5c4[C@@]2(CCN3CC2CC2)[C@H]1O5`: the “activity change, negative = cytotoxicity” value is 12.3% (inactive).

Turning to `CCCC[P+](CC)(CCCC)CCCC` (tested in a mixture with another compound), the “activity change, negative = cytotoxicity” value was -6.71% [at 81.1 µM] (inactive). Consider `CCC1CCC(=O)O1` (stereo not given), for which the “activity change, negative = cytotoxicity” value was 0.887% [at 81.1 µM] (inactive).

Consider `O=[N+]([O-])O[C@H]1CO[C@H]2[C@@H]1OC[C@H]2O[N+](=O)[O-]`, for which the “activity change, negative = cytotoxicity” value is 4.77% (inactive). Turning to `c1ccc2c(c1)-c1cccc3cccc-2c13`, the Potency entry was “inactive”. Regarding `CCC(C)Cl` (stereo not given), the “activity change, negative = cytotoxicity” value was 4.94% (inactive). Take `Clc1ccc2ccccc2c1`: the “activity change, negative = cytotoxicity” value is 0.255% [at 81.1 µM] (inactive). Turning to `COc1ccc(C(O)(c2cncnc2)C2CC2)cc1` (stereo not given), the “activity change, negative = cytotoxicity” value is 6.33% (inactive). In the case of `CC(C)(c1ccccc1)c1cc(-n2nc3ccccc3n2)c(O)c(C(C)(C)c2ccccc2)c1`, the “activity change, negative = cytotoxicity” value was 4.75% (inactive). For `C[C@H](N)[C@H](O)c1ccc(O)c(O)c1`, the “activity change, negative = cytotoxicity” value is -1.26% (inactive). For the compound `CCCCC#N`, the “activity change, negative = cytotoxicity” value is -1.06% (inactive).

For the compound `C=CC(C)(CCC=C(C)C)OC(=O)c1ccccc1N` (stereo not given), the “activity change, negative = cytotoxicity” value was 11.4% [at 81.1 µM] (inactive). As to `O=C(O)C(Cl)(Cl)Br`, the “activity change, negative = cytotoxicity” value was -0.997% [at 81.1 µM] (inactive).

As to `CCCCCCCCCCCC[N+](C)(C)CCOc1ccccc1`, the Potency is 13.8 µM (active) and 11.9 µM (active). For `C[C@H]1O[C@H](OC2[C@@H](O)[C@@H](O)C(O)[C@H](O)[C@H]2O)[C@@H](N)C[C@@H]1N=C(N)C(=O)O` (stereo not given in full), the “activity change, negative = cytotoxicity” value is 0.932% (inactive). Turning to `C[CH2][Hg][S]c1ccccc1C(=O)O`, the Potency was 871 nM (active) and 2.11 µM (active).

On to `N#CC(C#N)=C(C#N)C#N`, for which the “activity change, negative = cytotoxicity” value was -7.86% [at 81.1 µM] (inactive). Same read-out and setting: with `C[N+]1(CCF)[C@@H]2CC[C@H]1CC(OC(=O)C(O)(c1ccccc1)c1ccccc1)C2` (stereo not given in full) the figure was 1.31% (inactive); with `C[N+](C)(C)CC1CO1` (stereo not given), 1.41% (inactive). As for `Nc1cc(Cl)cc(C(=O)O)c1Cl`, the Potency result is “inactive”.

Take `O=C(N/N=C/c1ccc([N+](=O)[O-])o1)c1cc([N+](=O)[O-])cc([N+](=O)[O-])c1O`: the “activity change, negative = cytotoxicity” value was 3.08% (inactive). For `CCCN(CCC)c1c([N+](=O)[O-])cc(C(C)C)cc1[N+](=O)[O-]`, the Potency result was “inactive”. On to `CN(C)N`, for which the “activity change, negative = cytotoxicity” value was 2.76% (inactive). `Oc1cccc(Cl)c1`: the “activity change, negative = cytotoxicity” value was -9.42% (inactive). For `C[C@]12C=CC3=C4CCC(=O)C=C4CC[C@H]3[C@@H]1CC[C@@H]2O`, the “activity change, negative = cytotoxicity” value is -4.47% (inactive). `OCC1CO1` (stereo not given): the Potency result was “inactive”.

With `CCN(C(C)=O)c1cccc(-c2ccnc3c(C#N)cnn23)c1`, the “activity change, negative = cytotoxicity” value is 0.31% (inactive).

For `C1CCNCC1`, the “activity change, negative = cytotoxicity” value is 0.575% [at 81.1 µM] (inactive).

For `CCCCCCCCP(=O)(O)O`, the “activity change, negative = cytotoxicity” value was -1.09% (inactive).

In the case of `CC(C)(C)c1ccc(CCOc2ncnc3ccccc23)cc1`, the “activity change, negative = cytotoxicity” value is 5.16% (inactive).

In the case of `C=C(C)C(=O)OCCCCOC(=O)C(=C)C`, the “activity change, negative = cytotoxicity” value is 13.5% (inactive). For `CN1C(=O)CN=C(c2ccccc2)c2cc([N+](=O)[O-])ccc21`, the “activity change, negative = cytotoxicity” value is 4.69% (inactive). Regarding `N#CC1(N=NC2(C#N)CCCCC2)CCCCC1`, the “activity change, negative = cytotoxicity” value is -4.48% (inactive).

Regarding `Cc1ccccc1`, the “activity change, negative = cytotoxicity” value was -2.78% (inactive). Consider `CCCSP(=S)(OCC)Oc1ccc(SC)cc1` (stereo not given), for which the “activity change, negative = cytotoxicity” value is 8.13% (inactive). As for `CCCCCCCCCCCCCCCl`, the “activity change, negative = cytotoxicity” value is -4.6% [at 81.1 µM] (inactive). As for `CN(C1CCCCC1)C1CCCCC1`, the “activity change, negative = cytotoxicity” value was 6.69% (inactive).
